# Compound activity deposited in PubChem by National Center for Advancing Translational Sciences (NCATS).
# An excerpt weighted towards active compounds, which were near 5.7% of everything screened.
# S2 tox – Viability Counterscreen for Primary qHTS for Inhibitors of ATXN expression | S2 cells (HEK-293 line with an ATXN2-luciferase reporter) viability, CellTiter-Fluor protease fluorescence, 24 h | AID 651635, 2014 | Potency, µM (doses to about 56.7 µM), usual class: cytotoxic | actives 0.49% (n = 400,000); further: potency means the concentration at half of the fitted maximal effect; nearly all actives have a fitted effect of over 40% in size
# IL-1B inflam inh – qHTS for Inhibitors of Inflammasome Signaling: IL-1-beta AlphaLISA Primary Screen; THP-1 LPS/ATP IL-1B secretion, AlphaLISA, 16 h; stronger effect = lower value; actives 4.7% (n = 360,000); AID 743279, 2014; activity change, % at 57.5 µM; in the data active means activity change below about -50%; inconclusive means mostly about -30% to -49%; further: on the % scale 0 is the no-effect control and ±100 the full control effect
#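 THP-1 cells pretreated 1 hr with compounds (up to 57.5 uM final), then stimulated with LPS (250 ng/mL final) plus ATP (1.25 mM final); secreted IL-1B measured by AlphaLISA after 16 hr, decreased signal indicating inhibition.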
# ATXN2 expr inh – Primary qHTS for Inhibitors of ATXN expression; HEK-293 ATXN2-luciferase reporter, luminescence, 24 h; Potency, µM (highest dose often 57 µM), for inactives: top-dose activity change, negative = inhibition, hits mostly inhibitors; actives 0.72% (n = 360,000); AID 1745845, 2022; further: potency means the concentration at half of the fitted maximal effect; on the % scale 0 is the no-effect control and ±100 the full control effect; nearly all actives have a fitted effect of over 55% in size
#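 ATXN2-luciferase reporter cells (luciferase flanked by upstream and downstream ATXN2 gene portions) were treated 24 h at 37 °C with compounds at up to 57 uM. SteadyGlo luminescence gave expression; GF-AFC fluorescence gave viability.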
# TGFb SMAD3 inh – qHTS for Inhibitors of TGF-b; Potency, µM (top dose mostly 46.1 µM), for inactives: top-dose activity, negative = inhibition, actives largely listed as inhibitors; HepG2 CAGA-GFP TGF-b/SMAD3 reporter, GFP fluorescence, 18 h; TGF-beta stimulated, 500 pg/mL final; actives 1.2% (n = 410,000); further: potency means the concentration at half of the fitted maximal effect; on the % scale 0 is the no-effect control and ±100 the full control effect; nearly all actives have a fitted effect of over 65% in size
#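 HEPG2 CAGA-GFP cells (1000/well, DMEM with 1% FBS) were pre-incubated 2 h at 37 degrees C, given compound by pin tool, then stimulated with TGF-beta at 500 pg/mL final for 18 h before per-cell GFP fluorescence imaging.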
# HepG2 tox – qHTS for Inhibitors of TGF-b: Cytotox Counterscreen | actives 0.76% (n = 410,000) | HepG2 CAGA-GFP viability, ATP luminescence, 18 h | Potency, µM (series often up to 46.1 µM), inactives show top-dose activity change, negative = cytotoxicity, hits mostly cytotoxic; further: potency means the concentration at half of the fitted maximal effect
#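 CellTiter-Glo luminescence gave cytotoxicity after 18 hours at 37 degrees C. The cells were HepG2 CAGA-GFP in 1% FBS DMEM, stimulated with 500 pg/mL TGF-beta after compound addition. %Activity was normalised to no-cell wells (complete cell-killing) and DMSO (no toxicity), and curves were fitted and classified.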
# * hit, by the source's call; i = inactive; ? = inconclusive; . = no result shown; [ ] = remark or other dose. Unless noted, the call rests on the fitted dose curve; in most records, active means well fitted curve in the direction sought with a large enough effect; inconclusive means small, poorly fitted or top-dose-only effect, or another doubt; inactive means no such curve, though single readings can be large; an effect the other way counts as inactive or inconclusive.
SMILES,S2 tox,IL-1B inflam inh,ATXN2 expr inh,TGFb SMAD3 inh,HepG2 tox
Cc1c(Cl)cccc1NC(=O)CCS(=O)(=O)c1ccc2c(c1)CC(C)N2C(=O)C1CC1 (stereo unspecified),.,.,.,1%,-3%
CC(C)(C)OC(=O)N1CCC(c2c(C(=O)NCCN3CCOCC3)cnn2-c2ccc(F)cc2F)CC1,.,.,.,-41%,5%
Nc1ccccc1C#CC(=O)c1ccccc1,?,-102*,.,3.5µM*,-84%
CCOc1cc(Cn2c(-c3ccc(O)c(OCC)c3)nc3ccccc32)ccc1O,i,.,-21%,-11%,-16%
N#Cc1nc(-c2ccc(OCc3ccccc3Cl)cc2)oc1N1CCC(C(N)=O)CC1,.,.,.,9%,-2%
COc1cccc(C(=O)Nc2nc(-c3nnn(-c4cccc(Cl)c4C)c3C)ns2)c1,i,.,-1%,?,-52%
C[C@@H]1CC[C@@]2(OC1)O[C@H]1C[C@H]3[C@@H]4CC[C@H]5C[C@@H](O)CC[C@]5(C)[C@H]4CC(=O)[C@]3(C)[C@H]1[C@@H]2C,i[5.17 µM],.,8%[5.55 µM],.,.
CN(C(=S)NC(=O)Cc1ccccc1)c1ccccc1,i,-60*,-11%,?,-55%
O=C(NCC(O)c1nc2ccccc2[nH]1)c1cc([N+](=O)[O-])ccc1F (stereo unspecified),i,-87*,-21%,0%,-22%
CCN(C(=O)c1ccc2c(c1)N(Cc1cccc(Cl)c1)C(=O)c1ccccc1S2=O)c1ccccc1 (stereo unspecified),?,.,0%,?,-13%
CN(C(=O)c1ccc(NC(=O)Cc2ccc(NC(=O)C3CCN(C(=O)C4CCCCC4)CC3)cc2)cc1)C1CC1,?,-61*,-1%,2%,10%
NC(=O)C1CCN(C(=O)c2cc(-c3ccc(Cl)s3)nc3ccccc23)CC1,i,-15,-14%,?,-34%
COc1ccc(/C=C2\CCCC3C2=NN(C(=O)CSc2ncn[nH]2)C3c2ccc(OC)cc2)cc1 (stereo unspecified),i,-85*,-7%,?,4%
CCOC(=O)c1ccc(NC(=O)CCC(=O)N2Cc3ccccc3Oc3ncccc32)cc1,?,.,-24%,4%,-26%
CC(N)c1csc(Nc2cc(Oc3ccccc3)ncn2)n1 (stereo unspecified),i,-65*,2%,-23%,-8%
COc1ccc(C2/C=C\CN(C(=O)C3CCCCC3)C(C)C(=O)N2Cc2ccc(F)cc2)cc1 (stereo unspecified),.,.,.,?,-10%
O=C(O)c1ccccc1SCc1nc2ccccn2c1Br,i,5,.,-2%,29%
Cn1c(=O)c2c(nc(CN3CCN(c4ccccc4F)CC3)n2Cc2ccccc2F)n(C)c1=O,i,.,5%,-12%,4%
CCc1ccc(NCc2nc3ccccc3c(=O)[nH]2)cc1,i,22,13%,-1%,-16%
O=c1[nH]c2ccc(NCc3ccc(-c4ccc(F)cc4)o3)cc2[nH]1,i,.,-23%,4%,7%
COc1cc2c(=O)c(S(=O)(=O)c3ccc(F)cc3)cn(Cc3ccccc3C)c2cc1OC,?,.,-16%,?,4%
CC(C)c1ccc(N=C2N=C(N)c3ccccc32)cc1,.,-96*,?,?,-53%
CC(=O)Nc1ccc(/C=C(\C#N)C(=O)NCc2ccccc2)cc1,i,-68*,-9%,5%,-45%
COc1cc(OC)cc(-c2nnc(NC(=O)CCS(=O)(=O)c3ccc(F)cc3)o2)c1,i,-66*,-19%,?,-14%
